The values that follow come from PubChem BioAssay (NCI).

Several values for one entry are separate records, joined by “and”; a condition that tells them apart may be missing. Equal entries are not always repeated. The panel holds about 83,000 compounds, 20% with a hit somewhere; the sample as a whole holds those more often.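 Step 1: grow cells in 96-well plates. Step 2: add test compound at a single concentration. Step 3: incubate 48 h. Step 4: record percent growth.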 Activity calls are given as the source filed them. The calls were made as follows: active = growth percent below 10; inactive = the rest.

Test in all cases: NCI-60 one-dose screen, 48 h (100 = growth as untreated, 0 = no growth, -100 = all killed)
The subject of one assay is HCT-15 colon. Conditions: 10 µM.
Another assay concerns HT29 colon. The note with it: 10 µM.
Another assay has as its system SNB-75 CNS. Conditions: 10 µM.
A further assay concerns SNB-19 CNS. Conditions: 10 µM.
The subject of a further assay is U251 CNS. The note with it: 10 µM.
For another assay, the system named is PC-3 prostate. Conditions: 10 µM.
In another assay the test system is SK-MEL-5 melanoma. Conditions: 10 µM.
A further assay relates to UACC-62 melanoma. The note with it: 10 µM unless noted.
In the next assay the test system is LOX IMVI melanoma. Conditions: 10 µM.
For the next assay, the system named is SK-MEL-28 melanoma. Conditions: 10 µM.
Another assay relates to SK-MEL-2 melanoma. The note with it: 10 µM.
For another assay, the system named is EKVX NSCLC. The note with it: 10 µM.
Another assay relates to SN12C renal. Conditions: 10 µM.
In a further assay the test system is UO-31 renal. Conditions: 10 µM.
Another assay relates to TK-10 renal. Conditions: 10 µM unless noted.
A further assay deals with ACHN renal. The note with it: 10 µM.
Another assay has as its system CAKI-1 renal. Conditions: 10 µM.
The test system of the next assay is HL-60(TB) leukemia. Conditions: 10 µM.
The test system of another assay is A498 renal. The note with it: 10 µM.
The test system of another assay is CCRF-CEM leukemia. The note with it: 10 µM.

Take `CN(CCCl)c1ccc(/C=C/C2=[N+](C)c3ccccc3C2(C)C)cc1`: the growth with HCT-15 colon was 101% (inactive); in the assay with HT29 colon, 5.58% (active); in the assay with SNB-75 CNS, 38.9% (inactive); in the assay on SNB-19 CNS, 42.5% (inactive); in the assay on U251 CNS it was 13.1% (inactive); in the assay on PC-3 prostate it was 5.9% (active). The growth with SK-MEL-5 melanoma was 21.8% (inactive); in the assay with UACC-62 melanoma, 31.6% (inactive); with LOX IMVI melanoma, 16.9% (inactive); in the assay on SK-MEL-28 melanoma, 40.1% (inactive); in the assay with SK-MEL-2 melanoma, 46% (inactive); in the assay with EKVX NSCLC, 54.6% (inactive). For the same compound, the growth with SN12C renal was 1.3% (active); in the assay with UO-31 renal, 87.3% (inactive); in the assay with TK-10 renal, 54.7% (inactive); with ACHN renal, 85.2% (inactive); in the assay on CAKI-1 renal, 102% (inactive); in the assay on HL-60(TB) leukemia, -29.5% (active).

Take `O=C1C(=O)c2ccccc2-c2ccccc21`: the growth is -69.5% (active) with HCT-15 colon; -16.1% (active) in the assay with HT29 colon; -100% (active) in the assay with SNB-75 CNS; -78.6% (active) with SNB-19 CNS; -87.8% (active) in the assay on U251 CNS; -47% (active) in the assay with PC-3 prostate. Further, the growth with SK-MEL-5 melanoma was -95.7% (active); in the assay with UACC-62 melanoma, -67.4% (active); in the assay on LOX IMVI melanoma, -58.5% (active); in the assay on SK-MEL-28 melanoma, -91.2% (active); with SK-MEL-2 melanoma, -50.3% (active); in the assay with EKVX NSCLC, -96.9% (active). The growth in the assay with SN12C renal is -61.5% (active); in the assay on UO-31 renal, -86.4% (active); in the assay on TK-10 renal, -97.9% (active); in the assay with ACHN renal, -94.3% (active); in the assay with CAKI-1 renal, -100% (active); in the assay on A498 renal, 88.9% (inactive). For the same compound, the growth is -42.4% (active) in the assay on HL-60(TB) leukemia and -10.9% (active) with CCRF-CEM leukemia.

With `C[C@@H]1C[C@@H]([C@H](O)CC2CC(=O)NC(=O)C2)C(=O)[C@@H](C)C1`, the growth is 8.36% (active) in the assay on HCT-15 colon; 3.76% (active) in the assay on HT29 colon; 8.07% (active) in the assay on SNB-75 CNS; 10.5% (inactive) in the assay with SNB-19 CNS; 3.25% (active) in the assay on U251 CNS; 8.32% (active) in the assay on PC-3 prostate. Further, the growth in the assay on SK-MEL-5 melanoma is 0.54% (active); in the assay with UACC-62 melanoma, 5.43% (active); in the assay with LOX IMVI melanoma, -10.7% (active); in the assay on SK-MEL-28 melanoma, -13.1% (active); in the assay with SK-MEL-2 melanoma, -6.5% (active); with EKVX NSCLC it was 12.4% (inactive). Further, the growth in the assay with UO-31 renal is 0.7% (active); in the assay on TK-10 renal, 8.46% (active); with ACHN renal it was 3.19% (active); in the assay on CAKI-1 renal it was 15.9% (inactive); in the assay on A498 renal it was 17.7% (inactive); in the assay with HL-60(TB) leukemia, -3.87% (active).

`CCOP(=O)(OCC)C(O)c1ccccc1Cl` (stereo not given): the growth in the assay with HCT-15 colon is 88.8% (inactive); with HT29 colon, 105% (inactive); with SNB-75 CNS, 98.5% (inactive); in the assay with SNB-19 CNS it was 105% (inactive); in the assay with U251 CNS, 99.5% (inactive); in the assay on PC-3 prostate, 98.3% (inactive). Further, the growth with SK-MEL-5 melanoma is 103% (inactive); in the assay on UACC-62 melanoma it was 108% (inactive); in the assay with LOX IMVI melanoma, 97.9% (inactive); in the assay on SK-MEL-28 melanoma, 114% (inactive); in the assay with SK-MEL-2 melanoma, 93% (inactive); in the assay on UO-31 renal, 90.5% (inactive). For the same compound, the growth in the assay with ACHN renal is 96.8% (inactive); with HL-60(TB) leukemia, 106% (inactive); in the assay on CCRF-CEM leukemia, 93.9% (inactive).

Regarding `COc1cc(/C=C(/C)[N+](=O)[O-])ccc1O`, the growth with HCT-15 colon is -48.3% (active) and 1.2% (active); with HT29 colon, 3.02% (active) and -26.9% (active); with SNB-75 CNS it was 74.3% (inactive) and 1.18% (active); in the assay with SNB-19 CNS, 81.5% (inactive) and 75.1% (inactive); with U251 CNS, 25.4% (inactive) and 28% (inactive); in the assay on PC-3 prostate, 60.7% (inactive) and 56.6% (inactive). For the same compound, the growth with SK-MEL-5 melanoma was 82.3% (inactive) and 64.6% (inactive); in the assay on UACC-62 melanoma, 55.4% (inactive) and -53.8% (active); in the assay with LOX IMVI melanoma, -25.7% (active) and -73.2% (active); in the assay with SK-MEL-28 melanoma, 33.1% (inactive) and -9.24% (active); in the assay on SK-MEL-2 melanoma, 19.6% (inactive) and 72.1% (inactive); with EKVX NSCLC it was 84.6% (inactive). Moreover, the growth was -10.8% (active) and -16.8% (active) with UO-31 renal; -21.2% (active) and 61.7% (inactive) in the assay with TK-10 renal; -39.8% (active) and 16.4% (inactive) in the assay on ACHN renal; -17.3% (active) and -34.3% (active) with HL-60(TB) leukemia; -35% (active) with CCRF-CEM leukemia.

Regarding `COc1ccccc1[As]=[As]c1ccccc1OC` (stereo not given), the growth with HCT-15 colon is -87.2% (active); in the assay on HT29 colon it was -76.9% (active); in the assay with SNB-75 CNS, -91.8% (active); with SNB-19 CNS, -84.5% (active); in the assay on U251 CNS, -83.3% (active); in the assay with PC-3 prostate it was -78.9% (active). For the same compound, the growth was -99.3% (active) with SK-MEL-5 melanoma; -84.6% (active) in the assay with UACC-62 melanoma; -97.3% (active) with LOX IMVI melanoma; -83% (active) with SK-MEL-28 melanoma; -86.9% (active) in the assay on SK-MEL-2 melanoma; -67.7% (active) in the assay with EKVX NSCLC. For the same compound, the growth with UO-31 renal was -93.1% (active); with TK-10 renal it was -95.8% (active); in the assay on ACHN renal it was -96.9% (active); with CAKI-1 renal, -86.5% (active); in the assay with A498 renal it was -96.3% (active); in the assay with HL-60(TB) leukemia, -37.1% (active). Also, the growth in the assay on CCRF-CEM leukemia is 2.34% (active).

`Cn1c(O)c(N=O)c(=O)n(C)c1=O`: the growth in the assay on HCT-15 colon was 104% (inactive) and 111% (inactive); in the assay with HT29 colon it was 117% (inactive) and 114% (inactive); with SNB-75 CNS it was 99.3% (inactive) and 95.2% (inactive); with SNB-19 CNS, 107% (inactive) and 98.5% (inactive); with U251 CNS, 94.6% (inactive) and 109% (inactive); in the assay on PC-3 prostate it was 101% (inactive) and 95.1% (inactive). Also, the growth in the assay on SK-MEL-5 melanoma was 100% (inactive) and 98.1% (inactive); with UACC-62 melanoma it was 99.7% (inactive) and 93.3% (inactive); with LOX IMVI melanoma, 91.4% (inactive) and 94.4% (inactive); in the assay with SK-MEL-28 melanoma it was 113% (inactive) and 107% (inactive); in the assay with SK-MEL-2 melanoma, 108% (inactive) and 109% (inactive); in the assay with EKVX NSCLC, 110% (inactive) and 107% (inactive). Moreover, the growth was 108% (inactive) and 94.7% (inactive) in the assay with SN12C renal; 89.1% (inactive) and 85.7% (inactive) in the assay with UO-31 renal; 102% (inactive) and 105% (inactive) with TK-10 renal; 110% (inactive) and 105% (inactive) in the assay with ACHN renal; 96.6% (inactive) and 101% (inactive) in the assay with HL-60(TB) leukemia; 111% (inactive) and 113% (inactive) in the assay on CCRF-CEM leukemia.
